Consider 31 compounds from PubChem BioAssay (NCATS).

Where “and” joins values, the source holds several entries; their conditions need not be identical. Equal entries are not always repeated. Results filed as inconclusive are left out. Where a structure was tested more than once in an assay, its records may differ in their call. Calls of active or inactive are those of the source. Unless noted, calls come from the whole dose curve; as a rule, active = well fitted curve in the direction sought with a large enough effect; inconclusive = small, poorly fitted or top-dose-only effect, or another doubt; inactive = no such curve, though single readings can be large; an effect the other way counts as inactive or inconclusive.

Assay [1] is described as follows: Identifying Small Molecule Inhibitors of Pancreatic Cancer Stem Cells (A278, Adherent) (AID 1259361).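 Note: viability read after 48 h compound exposure; nearly all actives have a fitted effect of over 35% in size.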 The method, boiled down: (§1)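 Luminescent ATP readout (CellTiter-Glo) quantifies surviving cells after a 48 h drug incubation. Normalization uses DMSO wells as no inhibition and media-only wells as full inhibition; bortezomib served as positive control.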
Assay [2] can be described thus: Identifying Small Molecule Inhibitors of Pancreatic Cancer Stem Cells (Panc1, Adherent) (AID 1259362). Note: potency is the fitted concentration of half-maximal effect. Particulars: Potency: viability. The method, boiled down: as §1
Assay [3] is described as follows: P-glycoprotein substrates identified in KB-8-5-11 adenocarcinoma cell line, qHTS therapeutic library screen (AID 1346987). Note: nearly all actives have a fitted effect of over 65% in size. Note: potency is the fitted concentration of half-maximal effect. An outline of the steps:
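KB-8-5-11: colchicine-selected sub-line of KB-3-1 over-expressing P-gp; assay medium lacked colchicine. 72 h drug exposure at 37 degree C, CellTiter-Glo.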
(In general: qHTS replaces the single test concentration by a dilution series.)

A short description of assay [4]: NS1 protein of Zika virus - qHTS assay to identify small molecule inhibitors in human HEK 293 cells (AID 1347053). Note: nearly all actives have a fitted effect of over 55% in size. Note: potency is the fitted concentration of half-maximal effect. The method, boiled down:
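Following 20 h seeding, HEK 293 cells took compound, then 1 h later ZIKV MR766 (MOI = 0.5). Incubation ran 24 h at 37 C before TR-FRET detection of NS1; a drop in signal indicates inhibition.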

Assay [5] in a line: P-glycoprotein substrates identified in KB-3-1 adenocarcinoma cell line, qHTS therapeutic library screen (AID 1346986). Note: nearly all actives have a fitted effect of over 60% in size.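 Note: potency is the fitted concentration of half-maximal effect; potency is for cytotoxicity meaning loss of cell viability.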 The method, boiled down:
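KB-3-1 parental cells and P-gp-overexpressing KB-8-5-11 (colchicine omitted during assay) plated at 500 cells/well, dosed in dose-response, incubated 72 h at 37 degree C. CellTiter-Glo luminescence read; KB-8-5-11 also tested with tariquidar.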

Assay [6] addresses Atrial natriuretic peptide receptor 1 (Homo sapiens) (UniProt P16066). Briefly: Natriuretic polypeptide receptor (hNpr1) antagonism - Pilot screen (AID 1347049; calls by dose curve;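 note: agonist-evoked cGMP luminescence read 20 min after hNppA addition; series mostly up to about 58 µM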). The method, boiled down: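 HEK293 cells co-expressing hNpr1 and the GloSensor pGS-40F cGMP luciferase sensor were preloaded with 2% GloSensor reagent for 2 h. Compounds were added for 30 min at room temperature, then cells were stimulated with 0.1 nM hNppA for 20 min before luminescence readout.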

Assay [7] concerns the target Atrial natriuretic peptide receptor 2 (Homo sapiens) (UniProt P20594). Nature of the assay: Natriuretic polypeptide receptor (hNpr2) antagonism - Pilot subtype selectivity assay (AID 1347050; calls by dose curve). An outline of the steps:
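cGMP-sensor HEK293/hNpr2 cells; 2% GloSensor reagent 2 h RT; compounds 30 min; baseline luminescence read; 1 nM hNppC agonist 20 min RT; final luminescence read by CCD camera. Antagonism = reduced post-agonist signal.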

Assay [8] deals with T1, Tyrosine-protein phosphatase non-receptor type substrate 1 (Homo sapiens) + Leukocyte surface antigen CD47 (Homo sapiens) (UniProt P78324+Q08722). Nature of the assay: CD47-SIRPalpha protein protein interaction - LANCE assay qHTS validation (AID 1347057; active = well fitted curve in the direction sought with a large enough effect in the signal ratio, with a control signal flat, not every such curve was filed as active; the % refers to the signal ratio; note: series mostly up to about 38 µM). An outline of the steps: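 First, His-tagged CD47 and Eu-labelled anti-His antibody met the compound for 30 min; next, site-specifically biotinylated SIRPalpha was added for 30 min; finally streptavidin-APC was added before reading the TR-FRET ratio.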
T1 sequence (P78324 whole entry, looked up): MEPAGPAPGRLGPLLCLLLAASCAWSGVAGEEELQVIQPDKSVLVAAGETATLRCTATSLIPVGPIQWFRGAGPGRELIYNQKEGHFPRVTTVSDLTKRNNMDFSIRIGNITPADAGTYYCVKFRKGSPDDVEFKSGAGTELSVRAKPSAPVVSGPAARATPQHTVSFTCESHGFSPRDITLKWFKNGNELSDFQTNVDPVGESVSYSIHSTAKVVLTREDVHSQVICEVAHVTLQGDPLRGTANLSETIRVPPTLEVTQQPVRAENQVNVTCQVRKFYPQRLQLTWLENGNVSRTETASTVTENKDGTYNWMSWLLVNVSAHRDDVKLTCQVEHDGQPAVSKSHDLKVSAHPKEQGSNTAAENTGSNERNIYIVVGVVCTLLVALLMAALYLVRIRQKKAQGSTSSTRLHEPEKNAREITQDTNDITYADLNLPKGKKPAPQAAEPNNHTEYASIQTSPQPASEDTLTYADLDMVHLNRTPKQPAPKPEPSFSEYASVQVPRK
T1 sequence (Q08722 whole entry, looked up): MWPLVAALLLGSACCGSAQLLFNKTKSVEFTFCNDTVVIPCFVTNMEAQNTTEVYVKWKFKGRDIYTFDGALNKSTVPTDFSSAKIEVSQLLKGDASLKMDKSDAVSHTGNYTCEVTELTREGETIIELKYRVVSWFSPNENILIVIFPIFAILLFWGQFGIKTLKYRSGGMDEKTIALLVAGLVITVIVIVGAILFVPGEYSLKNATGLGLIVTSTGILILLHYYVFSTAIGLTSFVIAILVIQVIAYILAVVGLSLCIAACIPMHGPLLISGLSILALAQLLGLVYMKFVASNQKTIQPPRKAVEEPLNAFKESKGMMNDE
A general note: TR-FRET usually uses a lanthanide donor and a delayed reading to cut background.

The target of assay [9] is T1, Tyrosine-protein phosphatase non-receptor type substrate 1 (Homo sapiens) + Leukocyte surface antigen CD47 (Homo sapiens). Briefly: CD47-SIRPalpha protein protein interaction - HTRF assay qHTS validation (AID 1347058; active = well fitted curve in the direction sought with a large enough effect in the signal ratio, not every such curve was filed as active; the % refers to the signal ratio;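 note: recombinant soluble extracellular CD47 with His tag and biotinylated SIRPalpha domains; series mostly up to about 38 µM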). An outline of the steps:
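TR-FRET read (Ch1/Ch2 ratio) of soluble extracellular CD47 and Avi-biotinylated SIRPalpha domains in PBS pH 7.4 with 0.05% IGEPAL; 7-point compound titration. Sequential 30 min room-temperature steps; non-biotinylated SIRPalpha as control inhibitor.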

Chain of Atrial natriuretic peptide receptor 2 (Homo sapiens) (P20594 whole entry, looked up): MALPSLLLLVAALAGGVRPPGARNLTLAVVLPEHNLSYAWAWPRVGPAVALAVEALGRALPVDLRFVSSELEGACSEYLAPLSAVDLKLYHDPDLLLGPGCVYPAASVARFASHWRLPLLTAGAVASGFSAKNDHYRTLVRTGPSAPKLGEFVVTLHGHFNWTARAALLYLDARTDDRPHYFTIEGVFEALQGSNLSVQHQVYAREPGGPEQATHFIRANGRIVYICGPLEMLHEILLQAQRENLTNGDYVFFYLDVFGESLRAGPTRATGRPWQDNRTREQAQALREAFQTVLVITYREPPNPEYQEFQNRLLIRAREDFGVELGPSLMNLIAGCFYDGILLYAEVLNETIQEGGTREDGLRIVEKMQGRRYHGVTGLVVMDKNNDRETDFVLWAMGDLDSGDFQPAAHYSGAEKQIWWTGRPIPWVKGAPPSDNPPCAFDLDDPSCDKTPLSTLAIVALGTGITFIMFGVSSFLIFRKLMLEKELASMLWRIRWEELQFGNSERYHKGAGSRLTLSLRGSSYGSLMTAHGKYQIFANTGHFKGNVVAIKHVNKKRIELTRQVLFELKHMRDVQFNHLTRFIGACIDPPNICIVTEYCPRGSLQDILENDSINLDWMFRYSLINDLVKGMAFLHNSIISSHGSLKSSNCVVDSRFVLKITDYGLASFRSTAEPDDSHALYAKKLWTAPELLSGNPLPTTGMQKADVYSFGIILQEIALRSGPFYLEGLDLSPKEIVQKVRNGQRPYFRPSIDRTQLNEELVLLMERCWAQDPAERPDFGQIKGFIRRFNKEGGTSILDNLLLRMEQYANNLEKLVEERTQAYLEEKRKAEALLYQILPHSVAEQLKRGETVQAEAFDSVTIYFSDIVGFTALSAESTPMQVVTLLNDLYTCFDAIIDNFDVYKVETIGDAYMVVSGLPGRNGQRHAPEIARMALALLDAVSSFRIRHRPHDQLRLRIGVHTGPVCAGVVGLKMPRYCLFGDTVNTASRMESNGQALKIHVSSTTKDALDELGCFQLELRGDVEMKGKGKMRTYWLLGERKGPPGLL
Chain of Atrial natriuretic peptide receptor 1 (Homo sapiens) (P16066 whole entry, looked up): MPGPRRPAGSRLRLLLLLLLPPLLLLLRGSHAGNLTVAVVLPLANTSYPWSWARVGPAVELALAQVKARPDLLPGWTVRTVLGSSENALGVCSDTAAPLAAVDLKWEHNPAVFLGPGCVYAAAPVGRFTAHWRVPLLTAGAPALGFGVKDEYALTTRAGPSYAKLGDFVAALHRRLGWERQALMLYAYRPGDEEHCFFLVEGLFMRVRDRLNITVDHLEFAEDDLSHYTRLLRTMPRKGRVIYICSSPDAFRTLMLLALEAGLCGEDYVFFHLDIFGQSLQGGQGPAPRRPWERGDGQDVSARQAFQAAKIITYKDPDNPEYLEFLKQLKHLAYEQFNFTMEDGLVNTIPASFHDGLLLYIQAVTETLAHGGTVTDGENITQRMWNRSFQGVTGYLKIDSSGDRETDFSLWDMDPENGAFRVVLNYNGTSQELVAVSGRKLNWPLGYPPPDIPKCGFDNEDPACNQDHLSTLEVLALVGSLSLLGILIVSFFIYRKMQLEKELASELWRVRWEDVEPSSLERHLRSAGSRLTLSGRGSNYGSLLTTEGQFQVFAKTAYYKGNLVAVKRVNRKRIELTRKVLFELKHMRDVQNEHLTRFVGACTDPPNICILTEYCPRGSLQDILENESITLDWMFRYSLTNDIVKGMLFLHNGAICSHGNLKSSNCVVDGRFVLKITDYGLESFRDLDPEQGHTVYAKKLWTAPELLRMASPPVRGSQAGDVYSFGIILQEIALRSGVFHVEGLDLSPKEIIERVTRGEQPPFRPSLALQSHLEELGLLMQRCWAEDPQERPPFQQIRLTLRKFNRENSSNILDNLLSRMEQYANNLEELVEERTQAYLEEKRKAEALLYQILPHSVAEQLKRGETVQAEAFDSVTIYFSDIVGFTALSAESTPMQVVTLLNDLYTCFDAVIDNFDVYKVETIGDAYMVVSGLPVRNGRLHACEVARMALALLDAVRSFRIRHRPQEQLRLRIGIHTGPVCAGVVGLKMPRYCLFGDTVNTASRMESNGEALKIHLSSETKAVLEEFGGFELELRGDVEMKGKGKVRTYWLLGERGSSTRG

On to `O=C1C(Cl)=C(NCCN2CCOCC2)C(=O)c2ncccc21`, for which, in [1], the IC50 (viability decrease) was 3.32 µM (active). Further, the Potency in assay [2] is 1.66 µM (active); in assay [3], 20.9 µM (active); in [4] it was 9.35 µM (active).
In the case of `O=c1cc(-c2cccc3c2Sc2ccccc2S3)oc(N2CCOCC2)c1`, the Potency result in assay [5] and in [3] was “inactive” throughout.
`N#Cc1ccc(NC(=O)Nc2ccccc2Br)c2n[nH]nc12`: the Potency result in [2], in assay [3] and in assay [4] was “inactive” each time.
`CC(C)(C(=O)NCC(F)(F)C(F)(F)F)C(=O)N[C@@H]1C(=O)Nc2ccccc2-c2ccccc21`: the IC50 (viability decrease) entry in [1] was “inactive”. The Potency entry in assay [2], in [5], in assay [3] and in assay [4] was “inactive” throughout.
Turning to `CC(C)(C)C(=O)Oc1ccc2c(c1)nc(NC(=O)c1cccc([N+](=O)[O-])c1)n2CCCO`, in assay [1], the IC50 (viability decrease) is 18.7 µM (active). For the same compound, the Potency result in assay [2] and in assay [4] was “inactive” each time.
In the case of `COc1cccc2c1CCCC2CCCN1CCN(C2CCCCC2)CC1` (stereo not given), the IC50 (viability decrease) in assay [1] is 16.6 µM (active).
`O=C(CCCCCCC(=O)Nc1ccccc1)NO`: in [1], the IC50 (viability decrease) is 3.4 µM (active). In addition, the Potency in [3] is 4.61 µM (active) and 3.66 µM (active) and 6.62 µM (active).
Consider `CN(C)Cc1ccc(-c2nc3cccc4c3n2CCNC4=O)cc1`, for which the IC50 (viability decrease) in assay [1] was 23.5 µM (active). The Potency result in assay [3] is “inactive”.
On to `CC1=C(/C=C/C(C)=C/C=C/C(C)=C/C(=O)Nc2ccc(O)cc2)C(C)(C)CCC1`, for which the IC50 (viability decrease) in [1] is 3.32 µM (active). For the same compound, the Potency is 23.5 µM (active) in assay [2] and 23.1 µM (active) in assay [3]. For the same compound, the outcome in assay [6], in assay [7], in [8] and in assay [9] was inactive.
Consider `COc1ncc(-c2ccc3nccc(-c4ccnnc4)c3c2)cc1NS(=O)(=O)c1ccc(F)cc1F`, for which, in [1], the IC50 (viability decrease) was 0.118 µM (active). For the same compound, the Potency in [3] is 2.96 µM (active) and 29.1 nM (active); in assay [4], 0.0418 µM (active).
On to `NC(CO)(CO)CCc1ccc(Sc2cccc(OCc3ccccc3)c2)cc1Cl`, for which the IC50 (viability decrease) in assay [1] is 26.4 µM (active). The Potency entry in assay [2] is “inactive”. The Potency in [3] is 20.9 µM (active); in assay [4] it was 9.35 µM (active).
For `CS(=O)c1ccc(-c2nc(-c3ccc(F)cc3)c(-c3ccncc3)[nH]2)cc1` (stereo not given), the IC50 (viability decrease) result in assay [1] is “inactive”. Besides, the Potency entry in [5] and in assay [3] was “inactive” in each case.
`O=C(O)CCC1CCC(c2cc(F)ccc2F)(S(=O)(=O)c2ccc(Cl)cc2)CC1` (stereo not given): the IC50 (viability decrease) entry in [1] was “inactive”. Further, the Potency result in assay [2], in assay [5], in assay [3] and in [4] was “inactive” in each case.
Turning to `Clc1ccc(-c2nc3sccn3c2C=NOCc2ccc(Cl)c(Cl)c2)cc1`, in assay [1], the IC50 (viability decrease) result was “inactive”. Also, the Potency entry in assay [3] and in [4] was “inactive” in each case.
For `CN(C)C1CCN(C(=O)c2ccc(NC(=O)Nc3nc(N4CCOCC4)nc(N4CCOCC4)n3)cc2)CC1`, in assay [1], the IC50 (viability decrease) is 0.0148 µM (active). For the same compound, the Potency is 14.8 µM (active) in [3] and 0.418 µM (active) in assay [4].
In the same order, the values of `CC(C)(C)COc1ccc(-n2cc(C(=O)O)cn2)cc1C#N` are “inactive”, “inactive” and “inactive”.
With `CC(C)[C@H](CO)Nc1nc(Nc2ccc(C(=O)O)c(Cl)c2)c2ncn(C(C)C)c2n1`, in [1], the IC50 (viability decrease) entry is “inactive”. Besides, the Potency result in assay [2], in [5], in assay [3] and in assay [4] was “inactive” throughout.
With `CN1CCN(CCOc2cc(OC3CCOCC3)c3c(Nc4c(Cl)ccc5c4OCO5)ncnc3c2)CC1`, the IC50 (viability decrease) in [1] was 20.9 µM (active). In assay [3], the Potency entry was “inactive”.
The matching figures for `CO[C@H]1C=CC=C(C)C(=O)NC2=CC(=O)C(NCCN(C)C)=C(C[C@@H](C)C[C@H](OC)[C@@H](O)[C@@H](C)C=C(C)[C@@H]1OC(N)=O)C2=O`: 0.0059 µM (active) and 7.43 µM (active).
As for `Cc1ccc(F)c(NC(=O)Nc2ccc(-c3cccc4[nH]nc(N)c34)cc2)c1`, the IC50 (viability decrease) in [1] was 26.4 µM (active). Also, in [3], the Potency is 23.5 µM (active). Besides, in assay [4], the Potency entry was “inactive”.
In the case of `CO[C@@H](C(=O)N1Cc2[nH]nc(NC(=O)c3ccc(N4CCN(C)CC4)cc3)c2C1)c1ccccc1`, the IC50 (viability decrease) in [1] was 0.0935 µM (active). Besides, the Potency in [5] was 1.3 µM (active). Besides, the Potency result in [4] is “inactive”.
`O=C(O)c1ccc(-c2cc3cccnc3c(-c3ccc4nonc4c3)n2)cc1`: in assay [1], the IC50 (viability decrease) result is “inactive”. In addition, the Potency in [4] was 23.5 µM (active).
As to `COc1cc2ncnc(-n3nc(-c4ccccn4)nc3N)c2cc1OC`, in [1], the IC50 (viability decrease) was 3.32 µM (active). Moreover, the Potency is 18.7 µM (active) in assay [2]; “inactive and 10 µM (active)” in assay [3]. Besides, the Potency result in assay [5] and in assay [4] was “inactive” each time.
Consider `CC(=O)N(C)C1(c2ccccc2)CCN(CCC[C@]2(c3ccc(Cl)c(Cl)c3)CCCN(C(=O)c3ccccc3)C2)CC1`, for which the IC50 (viability decrease) in assay [1] is 9.35 µM (active). Further, the Potency in assay [3] was 10.5 µM (active) and 13 µM (active); in assay [4], 26.4 µM (active).
Consider `CC(C)(C)c1cc(C(=O)O)c(NC(=O)Nc2ccc3[nH]ncc3c2)s1`, for which the IC50 (viability decrease) result in assay [1] is “inactive”. Also, the Potency entry in assay [5], in [3] and in assay [4] was “inactive” in each case.
Take `CCOc1ccc(Nc2nc(-c3c(C)nc4ccccn34)cs2)cc1`: the IC50 (viability decrease) in assay [1] is 0.0264 µM (active). In assay [3], the Potency is 1 nM (active) and 36.6 nM (active). Also, in assay [4], the Potency entry is “inactive”.
For the compound `O=C(Nc1cc(Cl)cc2c1[nH]c1cnccc12)c1cccnc1`, the Potency entry in [2], in [5], in [3] and in assay [4] was “inactive” each time.
Regarding `Cc1nc(N)sc1-c1ccnc(Nc2ccc(N3CCOCC3)cc2)n1`, the IC50 (viability decrease) in assay [1] was 5.9 µM (active). The Potency is 1.46 µM (active) in [5]; 5.26 µM (active) and 1.16 µM (active) in assay [3].
As for `c1ccc2c(-c3cnn4cc(-c5ccc(N6CCNCC6)cc5)cnc34)ccnc2c1`, in assay [1], the IC50 (viability decrease) was 23.5 µM (active). The Potency in assay [2] is 20.9 µM (active); in assay [4] it was 4.18 µM (active).
As to `O=C(Nc1ccccc1-c1cn2c(CN3CCNCC3)csc2n1)c1cnc2ccccc2n1`, the Potency entry in assay [2] and in [4] was “inactive” throughout. The Potency in assay [3] was 26.4 µM (active).
Take `O=c1cc(CN2CCOCC2)occ1OCCCCCSc1ccnc2cc(C(F)(F)F)ccc12`: in assay [2], the Potency result is “inactive”. Moreover, in assay [3], the Potency was 10.3 µM (active).
